Each structure is given as a SMILES string. Values without a mark were called inactive. Inconclusive results are not listed. Activity calls are given as the source filed them. Unless noted, the call rests on the fitted dose curve; in most records, active means well fitted curve in the direction sought with a large enough effect; inconclusive means small, poorly fitted or top-dose-only effect, or another doubt; inactive means no such curve, though single readings can be large; an effect the other way counts as inactive or inconclusive. Some results are limits rather than exact numbers.

Assay [1] concerns the target Cytochrome P450 1A2 (Homo sapiens) (UniProt P05177). The experiment in a line: p450-cyp1a2 (AID 410; calls by dose curve; further: potency means the concentration at half of the fitted maximal effect). In outline: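 Luminescent readout of luciferin formed from Luciferin-ME by human CYP1A2; data normalized against complete inhibition by 57 uM furafylline. Enzyme 20nM, substrate 100uM at Km, 100mM KPO4 buffer, 60 min reaction at room temperature.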
Assay [2] has as its target Glucocorticoid receptor (Homo sapiens) (UniProt P04150). The experiment in a line: GR-GFP Redistribution (AID 450;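 active means compounds whose dose series gives a full or clear partial fitted curve of increased nuclear translocation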; further: potency means the concentration at half of the fitted maximal effect). The conditions noted are these: U2OS GR-GFP nuclear translocation, laser cytometry, 2 h.
Assay [3] has the same target. The experiment in a line: GR-EFC Redistribution (AID 451; calls by dose curve; further: potency means the concentration at half of the fitted maximal effect). The conditions noted are these: CHO-K1 GR-EFC translocation, beta-gal luminescence, 2 h. The essentials: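 CHO-K1 cells stably expressing nuclear-localized β-gal enzyme acceptor and GR fused C-terminally to the enzyme donor fragment; ligand-driven nuclear translocation restores β-gal by complementation. Compounds titrated up to 46 uM final, 2 h at 37 °C; luminescence read.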

Assay [4] deals with Cytochrome P450 3A4 (Homo sapiens) (UniProt P08684). The experiment in a line: qHTS Assay for Activators of Cytochrome P450 3A4 (AID 885). Further: nearly all actives have a fitted effect of over 65% in size. Further: potency means the concentration at half of the fitted maximal effect. The essentials:
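20nM CYP3A4 + 25uM Luciferin-PPXE (=KM), 200mM KPO4; cpd 10 min RT; NADPH regen, 60 min RT; stop w/ detection buffer, 20 min; luminescence. Normalized to 57 uM ketoconazole.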
A general note: Quantitative high-throughput screening tests each substance at several concentrations.

Assay [5] addresses Ubiquitin carboxyl-terminal hydrolase 1 (Homo sapiens) (UniProt O94782). The experiment in a line: Inhibitors of USP1/UAF1: Pilot qHTS (AID 504865).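 Further: rhodamine fluorescence freed from ubiquitin-rhodamine substrate followed over time; top concentration of the series differs between compounds; nearly all actives have a fitted effect of over 35% in size.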 In outline: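 Enzyme-free wells gave the negative control, while test wells held 1nM USP1/UAF1 preincubated with compound for 15 min at room temperature. Ub-Rho at 150nM final started the reaction, and fluorescence at 480/540 nm was recorded kinetically.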

Assay [6] has as its system Zika virus NS2B-NS3 protease. The experiment in a line: Primary screen GU AMC qHTS for Zika virus inhibitors (AID 1347154). Further: nearly all actives have a fitted effect of over 70% in size. In outline:
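Unlinked Zika NS2B hydrophilic domain/NS3 protease domain noncovalent complex (25 nM final) in 10 mM Tris-HCl pH 8.0, 0.01% Tween 20, with AMC peptide substrate. Fluorescence (ex 340, em 450 nm) change over 15 min, room temperature; percent inhibition fitted to 4-parameter Hill equation.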

A short description of assay [7]: Primary qHTS for small molecule stabilizers of the endoplasmic reticulum resident proteome: Secreted ER Calcium Modulated Protein (SERCaMP) assay (AID 1508630). The essentials:
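GLuc-SERCaMP-expressing SH-SY5Y cells, pretreated 16 h with compound, are challenged with thapsigargin to empty ER calcium stores; after 4 h, coelenterazine is added directly to the medium and luminescence is imaged.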

Assay [8] concerns the target Mitogen-activated protein kinase 10 (Mus musculus) (UniProt Q61831). The experiment in a line: JNK3 AlphaScreen Assay (AID 530; active means well fitted curve in either direction with a large enough effect, not every such curve was filed as active;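 further: kinase came from lysate of stimulated human HepG2 cells; signal reports phosphorylation of biotinylated GST-cJun 1-79 at Ser73 with 10 µM ATP; series mostly up to about 57 µM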). The essentials: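 Inhibitors reduce antibody binding to phosphorylated biotin-cJun, lowering AlphaScreen luminescence. Lysates from HepG2 cells pre-activated by IL-1beta plus TNF-alpha supplied JNK3; compounds were titrated.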
Assay [9] concerns the target 3',5'-cyclic-AMP phosphodiesterase 4B (Homo sapiens) (UniProt Q07343). The experiment in a line: qHTS Assay for Inhibitors of PDE-IV (AID 607; active means well fitted activation curve with a large enough effect in the main read-out, with a control signal flat, not every such curve was filed as active). In outline: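 ACTOne HEK293 cells carry a modified cAMP-gated CNG channel and express endogenous PDE4; plated 1000 cells/well, compounds up to 22.9 uM final. Membrane-potential dye fluorescence (ex 535/em 590) was read; parental cells received 10 uM forskolin + 100 uM RO 20-1724.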

In assay [10] the target is DNA dC->dU-editing enzyme APOBEC-3G (Homo sapiens) (UniProt Q9HC16). The experiment in a line: qHTS for inhibitors of Vif-A3G interactions: Validation (AID 588379). In outline: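 HeLa cells stably expressing Vif and A3G-eYFP, 700 cells/well, incubated overnight at 37 deg C, then exposed to compound overnight at 37 deg C. Inhibition of Vif-mediated degradation read as increased yellow fluorescence (Ex 488/Em 500-530) by laser-scanning cytometry.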

The target of assay [11] is Cytochrome P450 2C9 (Homo sapiens) (UniProt P11712). The experiment in a line: qHTS Assay for Inhibitors and Substrates of Cytochrome P450 2C9 (AID 883). Further: nearly all actives have a fitted effect of over 60% in size. Further: potency means the concentration at half of the fitted maximal effect. In outline: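 Human CYP2C9 (10nM) hydroxylated Luciferin-H (100uM, at its KM) to luciferin in 25mM KPO4. Compound was preincubated 10 min at 37C, then NADPH regeneration started a 60 min reaction at 37C. Luminescence was read after detection reagent, normalized to 57uM sulphaphenazole.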

Assay [12] addresses Cytochrome P450 3A4 (Homo sapiens) (UniProt P08684). The experiment in a line: qHTS Assay for Inhibitors and Substrates of Cytochrome P450 3A4 (AID 884). Further: series mostly up to about 57 µM; nearly all actives have a fitted effect of over 50% in size. In outline: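 20 nM human CYP3A4 with 25 uM Luciferin-PPXE (at KM) in 200 mM KPO4, preincubated 10 min with compound; NADPH regeneration started a 60 min RT reaction. Luciferin detected by luminescence, normalized to 57 uM ketoconazole as full inhibition.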

Assay [13] has as its target Cytochrome P450 2D6 (Homo sapiens) (UniProt P10635). The experiment in a line: qHTS Assay for Inhibitors and Substrates of Cytochrome P450 2D6 (AID 891). Further: potency means the concentration at half of the fitted maximal effect; nearly all actives have a fitted effect of over 60% in size. In outline: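 Human CYP2D6 (5 nM) with 30 uM Luciferin-ME EGE (at Km) in 100 mM KPO4, compound preincubated 10 min, then NADPH regeneration system for 60 min at room temperature. Luciferin read by luminescence; normalized to 1.43 uM quinidine.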

Assay [14] has as its target Cytochrome P450 2C19 (Homo sapiens) (UniProt P33261). The experiment in a line: qHTS Assay for Inhibitors and Substrates of Cytochrome P450 2C19 (AID 899). Further: nearly all actives have a fitted effect of over 60% in size. In outline: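 Human CYP2C19 (5nM) with Luciferin-H EGE at 10uM (its KM) in 50mM KPO4 was preincubated with compound for 10 min at 37C. NADPH regeneration started a 60 min 37C reaction. Luciferin was read by luminescence, normalized to 57uM ketoconazole.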

Sequence of DNA dC->dU-editing enzyme APOBEC-3G (Homo sapiens) (Q9HC16 whole entry, looked up): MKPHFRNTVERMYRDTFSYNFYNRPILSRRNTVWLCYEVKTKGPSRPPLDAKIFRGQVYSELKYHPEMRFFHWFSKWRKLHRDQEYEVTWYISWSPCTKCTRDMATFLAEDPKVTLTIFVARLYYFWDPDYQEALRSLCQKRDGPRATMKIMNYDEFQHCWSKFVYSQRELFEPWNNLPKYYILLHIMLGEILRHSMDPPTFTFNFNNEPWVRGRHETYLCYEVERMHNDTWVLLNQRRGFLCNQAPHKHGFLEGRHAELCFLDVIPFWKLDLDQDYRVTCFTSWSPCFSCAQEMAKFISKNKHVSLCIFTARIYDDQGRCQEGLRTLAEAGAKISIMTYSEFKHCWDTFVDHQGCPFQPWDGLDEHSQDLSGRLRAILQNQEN
Sequence of Cytochrome P450 1A2 (Homo sapiens) (P05177 whole entry, looked up): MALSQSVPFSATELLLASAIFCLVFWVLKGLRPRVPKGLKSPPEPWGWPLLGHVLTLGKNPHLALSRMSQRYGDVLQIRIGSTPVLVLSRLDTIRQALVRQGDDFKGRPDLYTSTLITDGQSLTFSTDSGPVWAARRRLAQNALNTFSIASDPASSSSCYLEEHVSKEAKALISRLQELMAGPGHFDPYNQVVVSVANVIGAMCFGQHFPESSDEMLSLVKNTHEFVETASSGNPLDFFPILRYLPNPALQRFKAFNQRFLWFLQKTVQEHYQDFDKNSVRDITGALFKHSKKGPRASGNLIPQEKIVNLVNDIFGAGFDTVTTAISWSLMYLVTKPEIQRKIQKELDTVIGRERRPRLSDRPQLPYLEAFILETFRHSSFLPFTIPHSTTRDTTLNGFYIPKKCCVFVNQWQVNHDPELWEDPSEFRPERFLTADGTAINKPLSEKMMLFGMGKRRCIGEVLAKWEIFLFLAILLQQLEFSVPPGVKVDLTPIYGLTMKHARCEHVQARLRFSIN
Sequence of Cytochrome P450 3A4 (Homo sapiens) (P08684 whole entry, looked up): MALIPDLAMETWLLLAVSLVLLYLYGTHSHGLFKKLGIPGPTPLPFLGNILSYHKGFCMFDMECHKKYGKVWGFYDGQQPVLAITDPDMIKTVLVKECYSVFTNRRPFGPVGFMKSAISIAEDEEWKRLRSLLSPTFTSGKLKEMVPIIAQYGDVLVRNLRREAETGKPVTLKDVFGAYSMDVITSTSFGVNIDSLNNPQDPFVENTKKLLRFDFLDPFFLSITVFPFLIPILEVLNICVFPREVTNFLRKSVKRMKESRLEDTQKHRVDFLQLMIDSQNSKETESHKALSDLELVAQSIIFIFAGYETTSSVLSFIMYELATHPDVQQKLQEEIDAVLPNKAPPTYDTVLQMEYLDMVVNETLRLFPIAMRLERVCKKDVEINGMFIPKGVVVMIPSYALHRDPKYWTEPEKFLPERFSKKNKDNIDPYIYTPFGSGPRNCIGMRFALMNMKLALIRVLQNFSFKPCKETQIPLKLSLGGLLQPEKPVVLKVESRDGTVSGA
Sequence of Glucocorticoid receptor (Homo sapiens) (P04150 whole entry, looked up, the tested form may be a part): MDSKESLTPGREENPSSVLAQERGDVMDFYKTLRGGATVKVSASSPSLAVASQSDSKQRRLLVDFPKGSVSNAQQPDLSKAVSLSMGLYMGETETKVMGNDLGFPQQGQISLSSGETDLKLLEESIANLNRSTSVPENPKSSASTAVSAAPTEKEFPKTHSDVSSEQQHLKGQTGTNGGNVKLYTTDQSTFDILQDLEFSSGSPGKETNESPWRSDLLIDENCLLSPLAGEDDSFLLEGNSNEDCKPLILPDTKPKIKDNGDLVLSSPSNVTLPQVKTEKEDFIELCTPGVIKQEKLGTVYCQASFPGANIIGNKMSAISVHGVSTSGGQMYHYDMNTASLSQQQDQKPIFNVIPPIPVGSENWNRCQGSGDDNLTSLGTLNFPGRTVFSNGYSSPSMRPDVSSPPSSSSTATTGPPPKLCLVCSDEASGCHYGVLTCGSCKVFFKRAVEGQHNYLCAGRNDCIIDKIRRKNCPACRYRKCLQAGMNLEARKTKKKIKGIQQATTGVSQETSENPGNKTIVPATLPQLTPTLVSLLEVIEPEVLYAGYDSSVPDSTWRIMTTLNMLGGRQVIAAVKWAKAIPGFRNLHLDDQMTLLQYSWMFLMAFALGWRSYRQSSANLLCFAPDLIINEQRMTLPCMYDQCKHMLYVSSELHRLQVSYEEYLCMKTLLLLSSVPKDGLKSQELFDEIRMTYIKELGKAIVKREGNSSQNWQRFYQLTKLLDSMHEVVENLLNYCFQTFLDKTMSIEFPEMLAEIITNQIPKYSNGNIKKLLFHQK
Sequence of 3',5'-cyclic-AMP phosphodiesterase 4B (Homo sapiens) (Q07343 whole entry, looked up): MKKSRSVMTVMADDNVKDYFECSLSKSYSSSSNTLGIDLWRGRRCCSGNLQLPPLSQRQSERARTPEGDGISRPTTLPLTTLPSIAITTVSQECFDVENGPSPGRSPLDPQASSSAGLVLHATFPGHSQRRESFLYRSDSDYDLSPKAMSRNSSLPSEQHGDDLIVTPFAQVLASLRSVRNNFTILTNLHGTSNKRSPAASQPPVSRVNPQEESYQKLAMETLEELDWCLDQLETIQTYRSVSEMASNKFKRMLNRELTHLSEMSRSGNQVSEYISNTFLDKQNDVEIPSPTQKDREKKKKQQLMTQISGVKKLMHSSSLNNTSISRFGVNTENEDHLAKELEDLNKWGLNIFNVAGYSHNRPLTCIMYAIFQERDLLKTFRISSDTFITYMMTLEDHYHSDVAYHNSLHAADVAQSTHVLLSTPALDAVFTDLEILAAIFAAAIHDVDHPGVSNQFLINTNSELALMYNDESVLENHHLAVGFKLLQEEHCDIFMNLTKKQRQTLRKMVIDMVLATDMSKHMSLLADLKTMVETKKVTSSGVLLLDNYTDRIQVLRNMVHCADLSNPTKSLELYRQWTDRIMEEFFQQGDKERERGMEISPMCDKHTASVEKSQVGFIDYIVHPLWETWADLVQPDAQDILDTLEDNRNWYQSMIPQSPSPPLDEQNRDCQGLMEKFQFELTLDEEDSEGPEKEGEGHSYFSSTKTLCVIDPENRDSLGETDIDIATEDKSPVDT
Sequence of Ubiquitin carboxyl-terminal hydrolase 1 (Homo sapiens) (O94782 whole entry, looked up): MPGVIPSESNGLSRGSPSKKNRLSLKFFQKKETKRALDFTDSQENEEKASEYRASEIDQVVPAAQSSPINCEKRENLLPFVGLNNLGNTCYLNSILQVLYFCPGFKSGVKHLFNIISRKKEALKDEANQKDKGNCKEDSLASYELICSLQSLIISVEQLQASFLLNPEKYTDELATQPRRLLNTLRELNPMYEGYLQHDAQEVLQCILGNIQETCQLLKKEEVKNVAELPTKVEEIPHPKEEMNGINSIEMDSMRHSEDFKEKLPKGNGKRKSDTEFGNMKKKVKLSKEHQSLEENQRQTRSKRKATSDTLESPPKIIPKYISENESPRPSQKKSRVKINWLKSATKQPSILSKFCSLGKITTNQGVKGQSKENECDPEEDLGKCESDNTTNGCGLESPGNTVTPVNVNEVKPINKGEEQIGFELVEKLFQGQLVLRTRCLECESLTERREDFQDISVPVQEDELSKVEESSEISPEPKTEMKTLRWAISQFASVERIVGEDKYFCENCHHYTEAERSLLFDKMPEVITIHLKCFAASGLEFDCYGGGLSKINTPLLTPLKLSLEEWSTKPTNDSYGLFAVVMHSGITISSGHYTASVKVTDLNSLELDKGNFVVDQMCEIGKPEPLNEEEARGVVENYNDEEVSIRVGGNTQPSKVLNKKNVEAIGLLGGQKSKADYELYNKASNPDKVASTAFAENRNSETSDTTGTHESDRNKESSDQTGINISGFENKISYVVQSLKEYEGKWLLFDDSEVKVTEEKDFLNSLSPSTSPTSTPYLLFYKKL
Sequence of Cytochrome P450 2C9 (Homo sapiens) (P11712 whole entry, looked up): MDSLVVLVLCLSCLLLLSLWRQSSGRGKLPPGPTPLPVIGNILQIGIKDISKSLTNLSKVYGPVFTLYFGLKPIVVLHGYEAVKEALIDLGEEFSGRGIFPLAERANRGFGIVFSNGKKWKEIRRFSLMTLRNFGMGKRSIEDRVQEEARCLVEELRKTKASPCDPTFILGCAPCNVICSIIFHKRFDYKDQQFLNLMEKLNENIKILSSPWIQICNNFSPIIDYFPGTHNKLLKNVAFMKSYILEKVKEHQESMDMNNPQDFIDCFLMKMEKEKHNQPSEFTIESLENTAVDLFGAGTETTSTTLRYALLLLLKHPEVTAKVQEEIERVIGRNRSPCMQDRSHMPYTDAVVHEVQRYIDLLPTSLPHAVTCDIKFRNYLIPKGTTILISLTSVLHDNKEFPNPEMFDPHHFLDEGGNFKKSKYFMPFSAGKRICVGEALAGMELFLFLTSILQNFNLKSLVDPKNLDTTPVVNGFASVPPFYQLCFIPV
Sequence of Cytochrome P450 2D6 (Homo sapiens) (P10635 whole entry, looked up): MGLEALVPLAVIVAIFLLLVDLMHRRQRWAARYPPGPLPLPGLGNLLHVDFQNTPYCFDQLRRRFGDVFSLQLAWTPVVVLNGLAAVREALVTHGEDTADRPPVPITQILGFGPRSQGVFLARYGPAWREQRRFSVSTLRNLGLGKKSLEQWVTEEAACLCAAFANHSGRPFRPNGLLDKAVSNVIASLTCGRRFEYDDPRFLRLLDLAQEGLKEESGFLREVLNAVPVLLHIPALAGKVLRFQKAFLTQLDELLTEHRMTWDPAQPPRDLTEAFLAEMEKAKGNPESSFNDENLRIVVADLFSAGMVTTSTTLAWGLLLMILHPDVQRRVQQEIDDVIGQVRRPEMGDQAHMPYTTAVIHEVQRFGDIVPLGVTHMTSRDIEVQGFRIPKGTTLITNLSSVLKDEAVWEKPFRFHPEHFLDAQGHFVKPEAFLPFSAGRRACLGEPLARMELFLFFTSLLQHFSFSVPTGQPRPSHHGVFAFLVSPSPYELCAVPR

For `CC[C@]1(O)C[C@@H]2CN(CCc3c([nH]c4ccccc34)[C@](C(=O)OC)(c3cc4c(cc3OC)N(C)[C@H]3[C@](O)(C(=O)OC)[C@@H](C(=O)OC)[C@@]5(CC)C=CCN6CC[C@@]43[C@@H]65)C2)C1`, the Potency result in assay [1], in assay [4], in assay [5], in [6] and in assay [7] was “inactive” throughout. Also, the Potency in [2] and in assay [3] was above 46 µM each time.

On to `CCCCCCCC/C=C\CCCCCCCC(N)=O`, for which the Potency is 6.31 µM (active) in assay [1], above 46 µM in [2] and above 46 µM in [3]. The Potency result in [8], in assay [9], in assay [10], in assay [6] and in [7] was “inactive” in each case.

`Cc1noc(NS(=O)(=O)c2cccc3c(N(C)C)cccc23)c1C`: the Potency entry in assay [1], in [8], in assay [9], in [4], in assay [10] and in assay [6] was “inactive” each time. Further, the Potency result in [7] was “inactive”. Further, the Potency in assay [2] was above 46 µM; in [3], above 46 µM; in assay [11], 631 nM (active).

With `CCCN(C/C=C\I)[C@@H]1CCc2cccc(O)c2C1`, the Potency in assay [1] is 2.51 µM (active); in [2], above 46 µM; in [3], above 46 µM; in [4], 25.1 µM (active). The Potency result in assay [8], in assay [12], in assay [10], in assay [6] and in assay [7] was “inactive” throughout.

For `O=C(N/N=C\c1ccccc1O)c1ccccc1O`, the Potency in assay [1] is 0.794 µM (active); in assay [2], above 46 µM; in [3], above 46 µM; in assay [13], 7.94 µM (active). The Potency result in assay [9], in [11], in assay [4], in assay [14], in assay [5] and in [6] was “inactive” in each case. For the same compound, the Potency entry in assay [7] was “inactive”.

Consider `C[C@](O)(C(=O)Nc1ccc(S(=O)(=O)c2ccccc2)cc1)C(F)(F)F`, for which the Potency in [1] is 39.8 µM (active); in assay [2], above 46 µM; in assay [3], above 46 µM. Also, the Potency result in assay [8], in [4], in assay [5], in [10], in assay [6] and in [7] was “inactive” each time.

As for `COc1ccc(CCCO[C@@H](Cn2ccnc2)c2ccc(OC)cc2)cc1`, the Potency in assay [1] is 0.0158 µM (active); in [2], above 46 µM; in assay [3], above 46 µM. Further, the Potency result in [8], in assay [6] and in assay [7] was “inactive” throughout.

For the compound `CC(C)[C@@H]1C(=O)N(S(C)(=O)=O)[C@H]2CCN(C(=O)/C=C\CN3CCCCC3)[C@@H]12`, the Potency entry in assay [1], in [8], in [9], in assay [5], in [10] and in [6] was “inactive” in each case. For the same compound, the Potency result in assay [7] is “inactive”. For the same compound, the Potency in assay [2] and in assay [3] was above 46 µM in each case.

For the compound `CCn1c(=O)[nH]c2ccccc21`, the Potency in assay [1] is 31.6 µM (active); in assay [2], above 46 µM; in [3], above 46 µM. Also, the Potency result in [8], in assay [9], in assay [10], in assay [6] and in [7] was “inactive” in each case.

As to `Nc1nc(NCCc2ccc(O)cc2)nc2nc(-c3ccco3)nn12`, the results for the Potency in assay [1], in assay [2] and in assay [3] were 31.6 µM (active), above 46 µM and above 46 µM, respectively. Besides, the Potency entry in assay [9], in assay [4], in assay [5], in [10], in assay [6] and in assay [7] was “inactive” throughout.

Source of the values: PubChem BioAssay (NCATS).
